Hits are enriched below; roughly 17% of the tested compounds scored in any of these assays.
DT40 TDP1 CPT = qHTS for Inhibitors of human tyrosyl-DNA phosphodiesterase 1 (TDP1): qHTS in cells in presence of CPT; chicken DT40 Tdp1-/-;hTDP1 cells + 20 nM CPT, ATP luminescence, 48 h; Potency, µM (highest dose often 46.2 µM), inactives show top-dose activity change, negative = growth inhibition, most hits filed as inhibitors; 12% of 420,000 active; AID 686979, 2013; also: % is scaled to controls: 0 for no effect and ±100 for the full control effect; nearly all actives have a fitted effect of over 55% in size
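Chicken DT40 Tdp1-/- cells stably complemented with human TDP1 were seeded at 400 cells/well in medium containing 20 nM camptothecin, exposed to pin-transferred compounds, and grown at 37 °C for at least 48 hr. Viability was read as ATP luminescence.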
ATXN2 expr inh = Primary qHTS for Inhibitors of ATXN expression. HEK-293 ATXN2-luciferase reporter, luminescence, 24 h. Potency, µM (titrated, usually from 57 µM), inactives show top-dose activity change, negative = inhibition, hits mostly inhibitors. 0.72% of 360,000 active; also: % is scaled to controls: 0 for no effect and ±100 for the full control effect; nearly all actives have a fitted effect of over 55% in size
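qHTS (up to 57 uM final) was run with 24 h compound exposure of reporter cells at 37 °C. Each well was multiplexed: SteadyGlo luminescence measured ATXN2-luciferase expression after a fluorogenic Gly-Phe-AFC viability readout (25 uM final).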
TDP1 cell noCPT = qHTS for Inhibitors of human tyrosyl-DNA phosphodiesterase 1 (TDP1): qHTS in cells in absence of CPT; 15% of 420,000 active; AID 686978, 2013; Potency, µM (top dose mostly 46.2 µM), for the others: at the top dose activity change, negative = growth inhibition, actives largely listed as inhibitors; DT40 Tdp1-/- hTDP1 cells, no CPT, ATP luminescence, 48 h; also: % is scaled to controls: 0 for no effect and ±100 for the full control effect; nearly all actives have a fitted effect of over 55% in size
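Cells were dispensed at 400 per well, compounds added by pin tool, plates incubated ≥48 hr at 37 °C, then CellTiter-Glo added for 30 min at room temperature before luminescence reading. Line: DT40 Tdp1-/- complemented with hTDP1; camptothecin omitted.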
TGFb SMAD3 inh = qHTS for Inhibitors of TGF-b | 1.2% of 410,000 active | Potency, µM (titrated, usually from 46.1 µM), for the others: at the top dose activity, negative = inhibition, usual class: inhibitors | HepG2 CAGA-GFP TGF-b/SMAD3 reporter, GFP fluorescence, 18 h; TGF-beta stimulated, 500 pg/mL final; also: % is scaled to controls: 0 for no effect and ±100 for the full control effect; nearly all actives have a fitted effect of over 65% in size
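Read-out: total well GFP (ex488/em500-530) summed from mean per-cell fluorescence. Cells: HEPG2 CAGA-GFP, 1% FBS DMEM, 18 h at 37 degrees C with 500 pg/mL final TGF-beta. Unstimulated wells served as the full-inhibition control; stimulated DMSO wells = 0%.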
HepG2 tox = qHTS for Inhibitors of TGF-b: Cytotox Counterscreen; 0.76% of 410,000 active; AID 588856, 2011; Potency, µM (top dose mostly 46.1 µM), without a hit: at the top dose activity change, negative = cytotoxicity, actives largely listed as cytotoxic; HepG2 CAGA-GFP viability, ATP luminescence, 18 h
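CellTiter-Glo luminescence gave cytotoxicity after 18 hours at 37 degrees C. The cells were HepG2 CAGA-GFP in 1% FBS DMEM, stimulated with 500 pg/mL TGF-beta after compound addition. %Activity was normalised to no-cell wells (complete cell-killing) and DMSO (no toxicity), and curves were fitted and classified.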
ATXN viability = Viability Counterscreen for Primary qHTS for Inhibitors of ATXN expression | S2 cells (HEK-293 line with an ATXN2-luciferase reporter) viability, CellTiter-Fluor protease fluorescence, 24 h | Potency, µM (top dose mostly 56.7 µM), hits mostly cytotoxic | 0.49% of 400,000 active; also: nearly all actives have a fitted effect of over 40% in size
Active calls of the source: *; [ ] = remark or other dose. Calls follow the shape of the dose curve; as a rule, active = well fitted curve in the direction sought with a large enough effect; inconclusive = small, poorly fitted or top-dose-only effect, or another doubt; inactive = no such curve, though single readings can be large; an effect the other way counts as inactive or inconclusive. Potency is read from the fitted curve at half-maximal effect.

O=C(Nc1ccc(S(=O)(=O)N2CCOCC2)cc1)c1ccc(Cl)cc1 was read as DT40 TDP1 CPT 21µM*, ATXN2 expr inh -11%, TDP1 cell noCPT 21µM*, TGFb SMAD3 inh -22%, HepG2 tox -37% and ATXN viability inactive.
CCC(=O)NCc1nc2ccccc2n1Cc1ccccc1 was read as DT40 TDP1 CPT inconclusive, ATXN2 expr inh 14%, TDP1 cell noCPT -15%, TGFb SMAD3 inh 7%, HepG2 tox 5% and ATXN viability inactive.
Cc1ccc2c(c1)C(=O)C(=O)N2CCOc1ccccc1 was read as DT40 TDP1 CPT 0.58µM*, ATXN2 expr inh 18%, TDP1 cell noCPT 0.73µM*, TGFb SMAD3 inh inconclusive, HepG2 tox -9% and ATXN viability inconclusive.
`CCCc1nc2ccccc2c(=O)n1N` gave DT40 TDP1 CPT 4%, ATXN2 expr inh -7%, TDP1 cell noCPT -6%, TGFb SMAD3 inh -5%, HepG2 tox 2% and ATXN viability inactive.
Screening C(=C\c1ccnc2ccccc12)/c1cccs1 returned DT40 TDP1 CPT inconclusive, TDP1 cell noCPT inconclusive, TGFb SMAD3 inh inconclusive and HepG2 tox -30%.
For C/C(=C\c1ccco1)CN1CCOc2ccc(C(C)(O)COc3ccccc3)cc2C1 (stereo not given) the results were DT40 TDP1 CPT 19%[9.04 µM], TDP1 cell noCPT inconclusive and ATXN viability inactive.
Screening CCC1(c2ccc(F)cc2)NC(=O)N(CC(=O)Nc2ccc(C)c(S(=O)(=O)N3CCOCC3)c2)C1=O (stereo not given) returned DT40 TDP1 CPT -1%, ATXN2 expr inh -6%, TDP1 cell noCPT -14%, TGFb SMAD3 inh 26%, HepG2 tox 2% and ATXN viability inactive.
`CN(CCCS(=O)(=O)[O-])c1ccc(/C=C/c2ccc3ccccc3[n+]2C)cc1` gave DT40 TDP1 CPT -15%, TDP1 cell noCPT inconclusive, TGFb SMAD3 inh -11%, HepG2 tox 2% and ATXN viability inactive.
`COc1ccccc1-c1cnc(C(O)c2cccc(C)c2C)[nH]1` (stereo not given) gave DT40 TDP1 CPT 15µM*, ATXN2 expr inh 7%, TDP1 cell noCPT 16µM*, TGFb SMAD3 inh -2%, HepG2 tox -7% and ATXN viability inactive.
Screening Cc1cc(C)c2[nH]c(=O)c(C(c3nnnn3CC3CCCO3)N3CCCC(C)C3)cc2c1 (stereo not given) returned DT40 TDP1 CPT 18µM*, ATXN2 expr inh 13%, TDP1 cell noCPT inconclusive, TGFb SMAD3 inh -2%, HepG2 tox 0% and ATXN viability inactive.
`CN1CCN(C(=O)c2ccc3c(=O)n(Cc4ccc5c(c4)OCO5)c(=S)[nH]c3c2)CC1` gave DT40 TDP1 CPT 22µM* and TDP1 cell noCPT 13µM*.
Screening O=C(Nc1cc(S(=O)(=O)N2CCCCC2)ccc1Cl)c1ccc(F)cc1 returned DT40 TDP1 CPT 5%, ATXN2 expr inh -8%, TDP1 cell noCPT -14%, TGFb SMAD3 inh 14%, HepG2 tox -3% and ATXN viability inactive.
COc1cc(CNC(C)(C)C)cc(Br)c1OCc1cccs1 was read as DT40 TDP1 CPT inconclusive, ATXN2 expr inh -17%, TDP1 cell noCPT 15µM*, TGFb SMAD3 inh 1%, HepG2 tox -43% and ATXN viability inactive.
Screening CCOc1ccc2nc(SC3CC(=O)N(c4ccccc4)C3=O)sc2c1 (stereo not given) returned DT40 TDP1 CPT 2.9µM*, ATXN2 expr inh 34%, TDP1 cell noCPT 3.7µM*, TGFb SMAD3 inh inconclusive, HepG2 tox -27% and ATXN viability inactive.
